Records with an inconclusive call do not appear. Active and inactive are the calls of the source. How the source made its calls: active means hit-call score of the fitted dose curve at least 0.9, where 1 is the maximum; inconclusive means response in the unintended direction; inactive means score below 0.9.

As usually defined, the AC50 is the concentration at which the activity in the assay is half-maximal.

Read-out in this test: HMG-CoA synthase (HMGCS2), HMGCS2 (gene 3158)
In words: CLD_HMGCS2_48hr: CellzDirect (CLD) Gene Expression Assay for HMG-CoA synthase (HMGCS2) at 48 hours (AID 2283711). Here is the method: CLD_48hr is a cell-based, multiplexed-readout assay that uses hepatocyte, a human liver primary cell, with measurements taken at 48 hours after chemical dosing in a 96-well plate.CLD_HMGCS2_48hr is one of 16 assay component(s) measured or calculated from the CLD_48hr assay. It is designed to make measurements of mRNA induction, a form of inducible reporter, as detected with chemiluminescence signals by Quantitative Nuclease Protection Assay (qNPA) technology.Data from the assay component CLD_HMGCS2_48hr was analyzed at the endpoint, CLD_HMGCS2_48hr, in the positive analysis fitting direction relative to DMSO as the negative control and baseline of activity. Using a type of inducible reporter, gain-of-signal activity can be used to understand changes in the reporter gene as they relate to the gene HMGCS2. Furthermore, this assay endpoint can be referred to as a primary readout. To generalize the intended target to other relatable targets, this assay endpoint is annotated to the lyase intended target family, where subfamily is HMG-CoA synthase.
Human hepatocyte cultures were treated daily for two consecutive days with fresh dosing solutions containing appropriate concentrations of the 320 ToxCast chemicals (chemical identities were blinded to CellzDirect and other ToxCast collaborators), vehicle control (0.2% DMSO), and positive control inducers as summarized in Table 1. Due to the large number of treatment groups and chemicals examined, the ToxCast chemicals were divided into two groups (spanning two independent cultures of hepatocytes from separate donor preparations (Hu778: ToxCast plates 1 and 2; Hu776: ToxCast plates 3 and 4). Each preparation of human hepatocyte cultures was treated with respective vehicle control, medium only control, set of six positive controls/reference chemicals for the five hepatic receptor pathways, and a subset of eight of the ToxCast chemicals (indoxacarb, pyrithiobac-sodium, norflurazon, cyhalofop-butyl, methomyl, thiram, acetochlor, and propiconazole). These replicate data, coupled with internal replicates designed within the blinded ToxCast chemical library, provided additional data to evaluate interindividual differences between hepatocyte preparations and their potential impact on chemical profiles.Cell morphology and integrity were evaluated using phase-contrast microscopy as an indicator of hepatocyte cell health (Tyson & Green, 1987). Cultures for each treatment group (i.e., media, vehicle [0.2% DMSO], positive control inducers [multiple concentrations], and the ToxCast chemicals [multiple concentrations]) were observed and cell morphology was assessed relative to vehicle control cultures at each harvest time point (0, 6, 24, or 48 h). […] Images were evaluated at the conclusion of the study to assess changes in cell integrity and account for the effects of chemical exposure on uncharacteristic changes in concentration-dependent gene expression profiles. The results from these determinations of apparent cytotoxicity were annotated (yes/no) alongside the corresponding qNPA data for reference.At the conclusion of each treatment period, hepatocyte cultures (96-well) were washed with 1 volume of HBSS, lysed by addition of 25 ul ArrayPlate lysis buffer (HTG, Tucson, AZ), and 70 ul/well of Denaturation Oil, denatured by incubation at 95C for 10 min, and frozen at approximately -70C until analysis by nuclease protection assay (qNPA) (Roberts et al., 2007). For qNPA analysis, cell lysates were thawed at 50C for approximately 30 min, qNPA probes were added, and samples were incubated at 95C for 10 min to begin the detection process by denaturing the target RNA, dissociating the duplexes and secondary structure hybridization. At the conclusion of the hybridization period, S1 nuclease reagent was added to each sample to digest all nonprotected nucleotides at 50C for 60-90 min. […]
With `CCOP(=S)(OCC)Oc1ccc2c(C)c(Cl)c(=O)oc2c1`, the concentration at half-maximal activity (AC50) was 12.5 nM (active).

As to `C=C(C)[C@H]1Cc2c(ccc3c2O[C@@H]2COc4cc(OC)c(OC)cc4[C@@H]2C3=O)O1`, the outcome was inactive.

For the compound `C#CC(C)(C)NC(=O)c1cc(Cl)cc(Cl)c1`, the half-maximal activity concentration (AC50) was 9.4 nM (active).

Regarding `C[N+]1(C)CCCCC1`, the compound was classed as inactive.

For `CNC(=O)ON=C(SC)C(=O)N(C)C`, the call was inactive.

Consider `COP(=O)(OC)C(O)C(Cl)(Cl)Cl` (stereo not given), for which the result was inactive.

As for `CC[C@H](C)[C@H]1O[C@]2(C=C[C@@H]1C)C[C@@H]1C[C@@H](C/C=C(\C)[C@@H](O[C@H]3C[C@H](OC)[C@@H](O[C@H]4C[C@H](OC)[C@@H](NC)[C@H](C)O4)[C@H](C)O3)[C@@H](C)/C=C/C=C3\CO[C@@H]4[C@H](O)C(C)=C[C@@H](C(=O)O1)[C@]34O)O2`, the outcome was inactive.

As for `CC(COc1ccc(Oc2ccccc2)cc1)Oc1ccccn1` (stereo not given), the compound was classed as inactive.

As to `COP(=O)(OC)SCn1c(=O)oc2cc(Cl)cnc21`, the result was inactive.

As to `COc1cc(OC)nc(Sc2cccc(Cl)c2C(=O)O)n1`, the compound was called inactive.

Turning to `CCCSP(=O)(OCC)SCCC`, the outcome was inactive.

As for `CN(C)[C@@H]1C(=O)C(C(N)=O)=C(O)[C@@]2(O)C(=O)C3=C(O)c4c(O)cccc4[C@@](C)(O)[C@H]3[C@H](O)[C@@H]12`, the AC50 was 164 nM (active).

Regarding `CC(C)N(C(=O)SCC(Cl)=C(Cl)Cl)C(C)C`, the result was inactive.

In the case of `COP(=O)(NC(C)=O)SC` (stereo not given), the call was inactive.

Regarding `CCCCSP(=O)(SCCCC)SCCCC`, the result was inactive.

Turning to `CCOP(=S)(OCC)Oc1ccc([N+](=O)[O-])cc1`, the call was inactive.

With `CN1COCN(Cc2cnc(Cl)s2)C1=N[N+](=O)[O-]`, the outcome was inactive.

As to `CC(C1CC1)C(O)(Cn1cncn1)c1ccc(Cl)cc1` (stereo not given), the call was inactive.

In the case of `CC(=NC#N)N(C)Cc1ccc(Cl)nc1`, the outcome was inactive.

In the case of `CCCCOC(=O)[C@@H](C)Oc1ccc(Oc2ccc(C#N)cc2F)cc1`, the compound was called inactive.

With `N#CSCSC#N`, the compound was called inactive.

With `CCCCN(CC)c1c([N+](=O)[O-])cc(C(F)(F)F)cc1[N+](=O)[O-]`, the outcome was inactive.

With `CN(C)C(=O)Nc1cccc(C(F)(F)F)c1`, the compound was classed as inactive.

With `CC1=NNC(=O)N(/N=C/c2cccnc2)C1`, the result was inactive.

Consider `CCNc1nc(Cl)nc(NC(C)(C)C#N)n1`, for which the outcome was inactive.

As for `CCc1cnc(C2=NC(C)(C(C)C)C(=O)N2)c(C(=O)O)c1` (stereo not given), the result was inactive.

Consider `CCCSP(=O)(OCC)Oc1ccc(Br)cc1Cl` (stereo not given), for which the outcome was inactive.

As to `O=C(O)c1cc(Oc2ccc(C(F)(F)F)cc2Cl)ccc1[N+](=O)[O-]`, the half-maximal activity concentration (AC50) was 26 nM (active).

With `Cc1ccn2nc(S(=O)(=O)Nc3c(F)cccc3F)nc2n1`, the result was inactive.

On to `CCCOc1nn(C(=O)NS(=O)(=O)c2ccccc2C(=O)OC)c(=O)n1C`, for which the compound was called inactive.

For the origin of these results see PubChem BioAssay (EPA / NIEHS).
